# Measurements from PubChem BioAssay AID1159580 (chemical genetic matrix, 2015).
# “And” between values parts separate entries of the source, which are not always exact repeats. Equal values may be shown once. About 2,000 (36%) of roughly 5,500 compounds were called active. Not shown: some 18% with an inconclusive outcome. The list shows a part of the results. Unmarked numbers belong to inactive results. No stated cut-off is given here; in the data, active means normalized growth mostly below about 0.91 (no sharp cut-off); inconclusive means no clear call, values can overlap the other calls; inactive means mostly above about 0.92.
# Assay: chemical genetic growth profiling, strain panel (AID 1159580);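 further: tested at 20 µM; growth read once vehicle control cultures reached saturation at 30 °C; 1 = growth at the plate median or of vehicle wells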
# Details: S. cerevisiae deletion strains, growth OD
smiles,measurement,setting,value
CN(Cc1cc(Br)cc(Br)c1N)C1CCCCC1,normalized growth,"locus YAL021C, strain ccr4, stronger effect = lower value",0.979
same,normalized growth,"locus YAL026C, strain drs2, stronger effect = lower value",1.03
same,normalized growth,"locus YAL030W, strain snc1, stronger effect = lower value",1.06
same,normalized growth,"locus YBL061C, strain skt5, stronger effect = lower value",1.03
same,normalized growth,"locus YBR009C, strain hhf1, stronger effect = lower value",1
same,normalized growth,"locus YBR021W, strain FUR4, stronger effect = lower value",0.948
same,normalized growth,"locus YBR023C, strain chs3, stronger effect = lower value",1.03
same,normalized growth,"locus YBR171W, strain sec66, stronger effect = lower value",1.06
same,normalized growth,"locus YBR229C, strain ROT2, stronger effect = lower value",1.01
same,normalized growth,"locus YBR231C, strain swc5, stronger effect = lower value",1.02
same,normalized growth,"locus YBR279W, strain paf1, stronger effect = lower value",1.02
same,normalized growth,"locus YCL011C, strain gbp2, stronger effect = lower value",1.02
same,normalized growth,"locus YCL016C, strain dcc1, stronger effect = lower value",1.01
same,normalized growth,"locus YCL029C, strain bik1, stronger effect = lower value",1.02
same,normalized growth,"locus YCL061C, strain MRC1, stronger effect = lower value",1.01
same,normalized growth,"locus YCL069W, strain vba3, stronger effect = lower value",1.03
same,normalized growth,"locus YCR088W, strain abp1, stronger effect = lower value",1.05
same,normalized growth,"locus YDL005C, strain med2, stronger effect = lower value",1.07
same,normalized growth,"locus YDL035C, strain GPR1, stronger effect = lower value",0.943
same,normalized growth,"locus YDL040C, strain nat1, stronger effect = lower value",1.03
same,normalized growth,"locus YDL074C, strain BRE1, stronger effect = lower value",0.954
same,normalized growth,"locus YDL101C, strain DUN1, stronger effect = lower value",0.999
same,normalized growth,"locus YDL134C, strain PPH21, stronger effect = lower value",1
same,normalized growth,"locus YDL185W, strain tfp1, stronger effect = lower value",1.02
same,normalized growth,"locus YDL192W, strain arf1, stronger effect = lower value",1.02
same,normalized growth,"locus YDR001C, strain nth1, stronger effect = lower value",1.03
same,normalized growth,"locus YDR069C, strain doa4, stronger effect = lower value",0.983
same,normalized growth,"locus YDR101C, strain arx1, stronger effect = lower value",0.999
same,normalized growth,"locus YDR137W, strain rgp1, stronger effect = lower value",1.03
same,normalized growth,"locus YDR159W, strain sac3, stronger effect = lower value",1.09
same,normalized growth,"locus YDR162C, strain NBP2, stronger effect = lower value",1.02
same,normalized growth,"locus YDR195W, strain ref2",1.13
same,normalized growth,"locus YDR297W, strain sur2, stronger effect = lower value",1.03
same,normalized growth,"locus YDR318W, strain mcm21, stronger effect = lower value",0.982
same,normalized growth,"locus YDR334W, strain swr1, stronger effect = lower value",1.03
same,normalized growth,"locus YDR335W, strain msn5, stronger effect = lower value",1.02
same,normalized growth,"locus YDR388W, stronger effect = lower value",1.01
same,normalized growth,"locus YDR392W, strain spt3, stronger effect = lower value",0.975
same,normalized growth,"locus YDR502C, strain sam2, stronger effect = lower value",0.996
same,normalized growth,"locus YEL003W, strain gim4, stronger effect = lower value",1.01
same,normalized growth,"locus YEL037C, strain rad23, stronger effect = lower value",1.03
same,normalized growth,"locus YEL061C, strain CIN8 (second series), stronger effect = lower value",0.991
same,normalized growth,"locus YEL061C, strain CIN8, stronger effect = lower value",0.975
same,normalized growth,"locus YER015W, strain faa2, stronger effect = lower value",1.03
same,normalized growth,"locus YER016W, strain bim1, stronger effect = lower value",0.988
same,normalized growth,"locus YER110C, stronger effect = lower value",1.03
same,normalized growth,"locus YER111C, strain swi4, stronger effect = lower value",1.04
same,normalized growth,"locus YER155C, strain BEM2 (second series), stronger effect = lower value",1.03
same,normalized growth,"locus YER155C, strain BEM2, stronger effect = lower value",1.01
same,normalized growth,"locus YER167W, strain BCK2, stronger effect = lower value",1.02
same,normalized growth,"locus YFR010W, strain ubp6, stronger effect = lower value",0.994
same,normalized growth,"locus YGL078C, strain dbp3, stronger effect = lower value",1.02
same,normalized growth,"locus YGL086W, strain mad1, stronger effect = lower value",0.967
same,normalized growth,"locus YGL167C, strain pmr1, stronger effect = lower value",1.03
same,normalized growth,"locus YGL173C, strain kem1, stronger effect = lower value",0.995
same,normalized growth,"locus YGL227W, strain vid30, stronger effect = lower value",1.04
same,normalized growth,"locus YGL240W, strain doc1, stronger effect = lower value",0.965
same,normalized growth,"locus YGL248W, strain PDE1, stronger effect = lower value",0.984
same,normalized growth,"locus YGL253W, strain hxk2, stronger effect = lower value",1.03
same,normalized growth,"locus YGR135W, strain pre9, stronger effect = lower value",1.02
same,normalized growth,"locus YGR252W, strain gcn5, stronger effect = lower value",0.84
same,normalized growth,"locus YHR013C, strain ard1, stronger effect = lower value",1.06
same,normalized growth,"locus YHR027C, strain rpn1, stronger effect = lower value",1.01
same,normalized growth,"locus YHR030C, strain SLT2, stronger effect = lower value",1.02 and 0.894
same,normalized growth,"locus YHR079C, strain IRE1 (second series), stronger effect = lower value",1.02
same,normalized growth,"locus YHR079C, strain IRE1, stronger effect = lower value",0.936
same,normalized growth,"locus YHR094C, strain hxt1, stronger effect = lower value",1.03
same,normalized growth,"locus YHR129C, strain ARP1, stronger effect = lower value",1.01
same,normalized growth,"locus YHR142W, strain chs7, stronger effect = lower value",1.06
same,normalized growth,"locus YHR200W, strain rpn10, stronger effect = lower value",1.01
same,normalized growth,"locus YIL066C, strain RNR3, stronger effect = lower value",0.991
same,normalized growth,"locus YIL073C, strain SPO22, stronger effect = lower value",1.06
same,normalized growth,"locus YIL125W, strain kgd1, stronger effect = lower value",1.01
same,normalized growth,"locus YIR030C, strain dcg1, stronger effect = lower value",1.02
same,normalized growth,"locus YJL092W, strain hpr5, stronger effect = lower value",1.03
same,normalized growth,"locus YJL095W, strain BCK1 (second series), stronger effect = lower value",1.02
same,normalized growth,"locus YJL095W, strain BCK1, stronger effect = lower value",0.97 and 0.902
same,normalized growth,"locus YJL115W, strain asf1, stronger effect = lower value",1.06
same,normalized growth,"locus YJL129C, strain trk1, stronger effect = lower value",1.03
same,normalized growth,"locus YJL134W, strain LCB3, stronger effect = lower value",1.02
same,normalized growth,"locus YJL154C, strain vps35, stronger effect = lower value",1.03
same,normalized growth,"locus YJL164C, strain tpk1, stronger effect = lower value",1.02
same,normalized growth,"locus YJL166W, strain qcr8, stronger effect = lower value",1
same,normalized growth,"locus YJL168C, strain set2, stronger effect = lower value",1.02
same,normalized growth,"locus YJL187C, strain SWE1 (second series), stronger effect = lower value",0.974
same,normalized growth,"locus YJR043C, strain POL32, stronger effect = lower value",0.987
same,normalized growth,"locus YJR066W, strain TOR1, stronger effect = lower value",0.81 (active)
